From PubChem BioAssay (NCI)
“And” between values parts separate entries of the source, which are not always exact repeats. Identical values can stand only once. Compounds without any hit were thinned out: in the full panel of roughly 83,000, 20% have a hit.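 Activity criterion: percent growth below 10, measured after cells in 96-well plates were exposed to a single compound concentration for 48 hours.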 Values without a mark were called inactive. The source made the active and inactive calls.

These molecules were tested on MDA-MB-468 breast (assay: NCI-60 one-dose screen, 48 h (100 = growth as untreated, 0 = no growth, -100 = all killed)). Conditions: 10 µM unless noted.

With `COc1ccc(C(=O)/C=C/c2cc(-c3cc(OC)c(OC)c(OC)c3)n[nH]2)cc1` as the molecule, how does the growth read?
The growth was -66.1% (active).

`O=C(NCc1ccccc1)/C(=C/c1ccccc1)NC(=O)c1ccccc1` was tested. Which growth did it give?
The growth was 93.9%.

How did the growth turn out when `Fc1ccc(C2CC(c3cccc(Nc4ccncc4)c3)=NN2c2ccc(Cl)cc2)cc1` (stereo not given) was run?
The growth was 63.6%.

For `Nc1nc(=S)c2[nH]cnc2[nH]1`, which growth is on record?
Its growth is -13.1% (active).

For `O=C(O)CC1CCCCC1c1ccccc1` (stereo not given), which growth is on record?
The growth was 105%.

`CN(C)Cc1ccccn1` was tested. Which growth did it give?
Its growth is 105%.

`CC1(C)CC[C@]2(C(=O)Nc3ccccn3)CC[C@]3(C)C(=CC[C@@H]4[C@@]5(C)C/C(=C/c6ccncc6)C(=O)C(C)(C)[C@@H]5CC[C@]43C)[C@@H]2C1` was tested. Which growth did it give?
The growth was 19.2%.

`CN(c1ccccc1)c1ncnc2c1ncn2C` was tested. Which growth did it give?
Its growth is 113%.

Which growth does the source give for `O=C(O)Cc1ccc2c(c1)Cc1cccnc1O2` here?
Its growth is 97.1%.

Which growth does the source give for `COC1(OC)C2(Cl)C(Cl)=C(Cl)C1(Cl)C1COCC12` (stereo not given) here?
Its growth is 87%.

Which growth does the source give for `S=c1nc[nH]c2nc[nH]c12` here?
Its growth is 6.65% [50 µM] (active).

Which growth does the source give for `Cc1ccc(Nc2cccc3ccccc23)cc1` here?
The growth was -11.7% (active).

`O=C(Nc1cccc(-c2cccc(F)c2)c1)C1CCN(Cc2cccc3cccnc23)CC1` was tested. Which growth did it give?
The growth was 22.6%.

`OCc1cn(-c2ccc(Cl)cc2)nc1-c1ccc(O)cc1` was tested. Which growth did it give?
Its growth is 107%.

With `O=C(Nc1ccc(-n2cc(-c3ccncc3)c(-c3ccc(O)c(Cl)c3)n2)cc1)c1ccc(Cl)c(Cl)c1` as the molecule, how does the growth read?
The growth was 39.9%.

How did the growth turn out when `COc1ccc(NC(=O)Nc2ccc(-c3ccc(OC)c(OC)c3)nc2C)cc1` was run?
The growth was 83%.

`COc1ccc(-c2ccc(-c3ccc(C(=N)N)s3)s2)cc1Cl` was tested. Which growth did it give?
The growth was -12.5% (active).

With `CCOC(=O)CCN(CCC(=O)OCC)c1ccccc1` as the molecule, how does the growth read?
The growth was 96.6%.

For `Cc1cn(-c2cc(NC(=O)c3cncc(C#Cc4cnc5ccc(O[C@H]6CCOC6)nn45)c3)cc(C(F)(F)F)c2)cn1`, which growth is on record?
The growth was 145%.

Which growth does the source give for `COc1ccc(C/C(C)=C(/c2ccc(OCCCN(C)C)cc2)c2ccc(OC(C)=O)cc2)cc1` here?
Its growth is 63.8%.

With `O=C(O)c1cccc(N/C=C/C(=O)c2cc3cc(Br)ccc3oc2=O)c1` as the molecule, how does the growth read?
The growth was 96.1%.

With `c1ccc(CNc2ncnc3scc(-c4cccs4)c23)nc1` as the molecule, how does the growth read?
The growth was 12%.

With `Clc1ccc2[nH]cc(-c3nn4cc(-c5ccncc5)nc4s3)c2c1` as the molecule, how does the growth read?
Its growth is 42.4%.

Which growth does the source give for `N#CC1=C(N)Oc2c(sc3c(F)cccc23)C1c1ccc(Cl)cc1` (stereo not given) here?
Its growth is -42.2% (active).

For `O=C1C=CC(=O)N1c1ccc2ccccc2c1`, which growth is on record?
Its growth is 51.3% and 62.7%.

How did the growth turn out when `O=C(CCCN1CCOCC1)Nc1ccc(Cn2nnc3c2C(=O)c2nnn(Cc4ccc(NC(=O)CCCN5CCOCC5)cc4)c2C3=O)cc1` was run?
The growth was -74.7% (active).

For `COc1ccc(/C(=N/O)c2cc(F)c(F)c(OC)c2F)cc1O`, which growth is on record?
The growth was 18.4%.

For `COc1ccc(/C=C/C(=O)c2ccc(-n3cc(CN4CCN(c5cc6c(cc5F)c(=O)c(C(=O)O)cn6C5CC5)CC4)nn3)cc2)cc1OC`, which growth is on record?
The growth was -7.19% (active).

Which growth does the source give for `O=C1c2c(c3c4cc(Br)ccc4[nH]c3c3ccc4ccccc4c23)C(=O)N1O` here?
The growth was 62.1%.

Which growth does the source give for `Cc1nc(Cl)cc(N(c2cc(Cl)nc(C)n2)c2ncc(C(=O)Nc3c(C)cccc3Cl)s2)n1` here?
Its growth is 42.1%.

`COCCCNC(=O)c1nnn2c1nc(N)c1cc(Cl)ccc12` was tested. Which growth did it give?
Its growth is 88.6%.

`Clc1ccc(Nc2nnc(-c3ccc4c(c3)OCO4)o2)cc1` was tested. Which growth did it give?
The growth was 106%.

For `O=C(O)[C@@H]1[C@H]2C[C@H]3c4[nH]c5ccccc5c4CCN3C[C@@H]2CC[C@@H]1O`, which growth is on record?
The growth was 104%.

For `O=C(O)CSCC(=O)Nc1cc(C(F)(F)F)ccc1Cl`, which growth is on record?
Its growth is 105%.

Which growth does the source give for `CN1CCN(Cc2ccc(NC(=O)c3cncc(C#Cc4cnc(N)nc4)c3)cc2C(F)(F)F)CC1` here?
The growth was 36%.

`COc1ccc(-c2nn(-c3ccccc3)cc2/C=C/C(=O)OCc2cn(-c3ccc(F)c(Cl)c3)nn2)cc1` was tested. Which growth did it give?
Its growth is 72.2%.

For `COC(=O)C1CC(=O)N(C(=O)Nc2ccc(Cl)cc2Cl)C1` (stereo not given), which growth is on record?
Its growth is 97.8%.

`O=C(CSc1nc2ccc([N+](=O)[O-])cc2[nH]1)Nc1cccc(C(F)(F)F)c1` was tested. Which growth did it give?
Its growth is -8.14% (active).

With `O=C1C=C(OCC=C(Cl)Cl)C(=O)c2ccccc21` as the molecule, how does the growth read?
Its growth is 41.5%.

`CCCCCCCCCCCCN1CCCC(C)C1` (stereo not given) was tested. Which growth did it give?
Its growth is 68.4%.
